Source: PubChem BioAssay AID1063 (University of Pittsburgh Molecular Library Screening Center, 2008)
In all, about 200,000 compounds went through this assay and about 18,000 (9%) were called active. For the sample, actives were picked, then their nearest neighbours and some compounds at random. Values without a mark were called inactive. No stated cut-off is given here; in the data, active means inhibition above about 50%; inactive means the rest.

test: Leishmania major promastigote growth inhibition, primary screen (AID 1063); conditions: Leishmania major promastigotes, resazurin fluorescence viability; at 10 µM; active compounds read high;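 further: promastigotes grown with compound for 44 hours at 28 °C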

Q: For O=C1NC2(CCCCCC2)C(=O)N1CCS(=O)(=O)Oc1ccccc1, which inhibition is on record?
A: -10.5%

Q: Which inhibition does the source give for CN(C)/C=C(/C(=O)c1ccccc1Cl)S(C)(=O)=O here?
A: 3.15%

Q: With O=C(CCC(=O)N1CCN(S(=O)(=O)c2ccccc2)CC1)NC1CCCc2ccccc21 (centres undefined) as the compound, how does the inhibition read?
A: 1.14%

Q: With CCCn1c(N)c(C(=O)CSc2nc3ccccc3c(=O)n2-c2ccc(OC)cc2)c(=O)[nH]c1=O as the compound, how does the inhibition read?
A: -3.93%

Q: For Cc1cc(C)n(-c2ccc(C(=O)O)cc2[N+](=O)[O-])n1, which inhibition is on record?
A: -1.85%

Q: For CSc1nc2ccc(S(=O)(=O)N3CCc4ccccc43)cc2s1, which inhibition is on record?
A: 0.05%

Q: With Cc1ccc(NC(=O)CC(=O)Nc2ccc(C)cc2)cc1 as the compound, how does the inhibition read?
A: -5.48%

Q: Which inhibition does the source give for COc1ccc(CCN(C(=O)COc2ccccc2)c2nc(-c3ccccc3)cs2)cc1OC here?
A: 52.1% (active)

Q: With COCC(C)NC(=O)CSc1nc2nn(-c3ccccc3)c(=O)c-2c2n1CCCCC2 (centres undefined) as the compound, how does the inhibition read?
A: 34.5%

Q: Which inhibition does the source give for CCCCOC(=O)c1ccc(N2C(=O)CC(N3CCN(C/C=C/c4ccccc4)CC3)C2=O)cc1 (centres undefined) here?
A: -5.72%

Q: With CCN(CC)c1ccc(C2C3CCCCC3(O)CCN2CC(=O)Nc2ccccc2)cc1 (centres undefined) as the compound, how does the inhibition read?
A: 78.2% (active)

Q: With O=[N+]([O-])c1ccccc1/C=N/n1c(COc2ccccc2)n[nH]c1=S as the compound, how does the inhibition read?
A: -4.75%

Q: With CCN1CCN(C(=O)CCN2C(=O)c3ccccc3C2=O)CC1 as the compound, how does the inhibition read?
A: 4.9%

Q: Which inhibition does the source give for S=c1nc(C23CC4CC(CC(C4)C2)C3)nc2sccn12 here?
A: -2.7%

Q: Which inhibition does the source give for CC1CN(CCOc2ccccc2[N+](=O)[O-])CC(C)O1 (centres undefined) here?
A: 8.57%

Q: With Cc1cc(=O)n2[nH]c(-c3sccc3-n3c(C)ccc3C)cc2n1 as the compound, how does the inhibition read?
A: -1.8%

Q: For CCOC(=O)C1=C(CN2CCc3ccccc32)NC(=O)NC1c1cccc([N+](=O)[O-])c1 (centres undefined), which inhibition is on record?
A: 82.8% (active)

Q: For COc1cccc(CNn2cn[nH]c2=S)c1OCc1ccccc1, which inhibition is on record?
A: 15.9%

Q: Which inhibition does the source give for O=C1CCCC2=C1C(c1ccccc1)n1c(s/c(=C/c3cccc(F)c3)c1=O)=N2 (centres undefined) here?
A: 60.3% (active)

Q: With COC(=O)c1ccc(NC(=S)Nc2cccc(C)n2)cc1 as the compound, how does the inhibition read?
A: 1.93%

Q: Which inhibition does the source give for c1ccc(-c2nccc(-c3ccc(-n4cnc5ccccc54)cc3)n2)nc1 here?
A: 101% (active)

Q: With CCn1c(SCC(=O)NCc2ccco2)nnc1-c1ccc(N)cc1 as the compound, how does the inhibition read?
A: -3.78%

Q: For CC(C)C1Nc2c(C(=O)O)cccc2C(Nc2ccccc2C(=O)O)C1(C)C (centres undefined), which inhibition is on record?
A: 0.14%

Q: Which inhibition does the source give for COc1cccc(CNC(=O)c2n[nH]c3ccccc23)c1 here?
A: 6.49%

Q: For Fc1ccc(N2CCN(Cc3cnc(Oc4ccc(Br)cc4)s3)CC2)cc1, which inhibition is on record?
A: -8.09%

Q: Which inhibition does the source give for O=C(NC1CCc2ccccc21)C12CN(Cc3ccccc3)CC1C(c1cccc([N+](=O)[O-])c1)=NO2 (centres undefined) here?
A: 58.3% (active)

Q: For CCC(C)(NC(=O)c1ccccn1)C(=O)NC1CCCCC1 (centres undefined), which inhibition is on record?
A: 0.94%

Q: For COCCCNCCOCCOc1ccc(Cl)cc1Br, which inhibition is on record?
A: 91.2% (active)

Q: With CS(=O)(=O)N(CC(=O)N1CCN(Cc2ccc3c(c2)OCO3)CC1)c1ccc2c(c1)OCO2 as the compound, how does the inhibition read?
A: -5.11%

Q: Which inhibition does the source give for O=C(COc1ccc(S(=O)(=O)N2CCCCC2)cc1)NCc1ccccn1 here?
A: -4.35%

Q: For CCOc1cccc(/C=N/NC(=S)NCCN2CCOCC2)c1O, which inhibition is on record?
A: 4.68%

Q: With Cc1cccc(N2CCN(c3ccc(NC(=O)/C=C\C(=O)O)cc3)CC2)c1 as the compound, how does the inhibition read?
A: -2.44%

Q: With COc1ccc(-n2c(SCC(=O)NCc3ccco3)nnc2-c2c[nH]c3ccccc23)cc1 as the compound, how does the inhibition read?
A: 97.7% (active)

Q: With Cc1nc(NC(=O)c2cccc(Cl)c2)sc1-c1csc(Nc2cccc(Cl)c2)n1 as the compound, how does the inhibition read?
A: 6.25%

Q: For Cn1c(N)c(C(=O)COC(=O)c2cnc(Cl)c(Cl)c2)c(=O)n(C)c1=O, which inhibition is on record?
A: -4.42%

Q: With CN1C(=O)/C(=C/C=C2\SCCN2C)OC1=S as the compound, how does the inhibition read?
A: 12.9%

Q: Which inhibition does the source give for CN(Cc1cccc2ncccc12)C(=O)CC1C(=O)NCCN1Cc1ccc(F)cc1 (centres undefined) here?
A: -8.65%

Q: For COC(=O)c1ccc(CN2CCN(CCCc3ccccc3)C(CCO)C2)cc1 (centres undefined), which inhibition is on record?
A: 83.9% (active)

Q: Which inhibition does the source give for CCN(CC)S(=O)(=O)c1ccc(Cl)c(C(=O)NC(C)C(c2cccs2)N2CCCC2)c1 (centres undefined) here?
A: 10.7%

Q: Which inhibition does the source give for Cc1ccc(/C=N/NC(=O)C(NC(=O)c2ccccc2)c2n[nH]c(=O)c3ccccc23)cc1 (centres undefined) here?
A: -1.59%

Q: With Cc1ccc(NC(=O)Cn2nc(C)c3ccccc3c2=O)c(C)c1 as the compound, how does the inhibition read?
A: 34.8%

Q: Which inhibition does the source give for CCOc1ccc(NC(=S)NC(=O)/C=C/c2ccc(OC)cc2)c([N+](=O)[O-])c1 here?
A: -5.29%

Q: Which inhibition does the source give for O=C(Nc1cccc(F)c1)N1C2CCC1CC(O)(c1cccnc1)C2 (centres undefined) here?
A: 4.96%

Q: Which inhibition does the source give for COC(C(=O)Nc1ccc(S(=O)(=O)Nc2ccc(C)c(C)c2)cc1)c1ccccc1 (centres undefined) here?
A: 56.7% (active)

Q: With O=C(c1cc2c(s1)CCC2)N1CCN(c2ccccc2)CC1 as the compound, how does the inhibition read?
A: 93.8% (active)

Q: For CC(C)OCCCNC(=O)c1ccc(C2SCC(=O)N2Cc2ccco2)cc1 (centres undefined), which inhibition is on record?
A: -3.9%

Q: For COc1ccc(OC)c(CNC(=O)c2cc(=O)[nH]c3ccc(S(=O)(=O)N4CCCC4)cc23)c1, which inhibition is on record?
A: -4.76%

Q: For Cc1ccc(C(=O)OC2CCCN(C)C2)cc1 (centres undefined), which inhibition is on record?
A: -6.05%

Q: For Cc1oc2cc([N+](=O)[O-])c(O)c([N+](=O)[O-])c2c1C(=O)c1ccc(Br)cc1, which inhibition is on record?
A: -8.1%

Q: With CCOc1ccc(S(=O)(=O)n2ccnc2)c2ccccc12 as the compound, how does the inhibition read?
A: -5.02%

Q: For O=C(O)CCn1c(SCc2cc(=O)n3ccccc3n2)nc2ccsc2c1=O, which inhibition is on record?
A: -0.88%

Q: For Fc1ccc2[nH]c3c(N4CCSCC4)ncnc3c2c1, which inhibition is on record?
A: 35.5%

Q: With CCCCn1ccnc1C(=O)c1cccc(S(=O)(=O)N2c3ccccc3CC2C)c1 (centres undefined) as the compound, how does the inhibition read?
A: 0.6%

Q: For O=C(COC(=O)c1ccncc1)c1ccccc1, which inhibition is on record?
A: -4.89%

Q: For CCN(CCn1cccn1)Cc1nc(-c2ccc(C(=O)OC)cc2)no1, which inhibition is on record?
A: 5.81%

Q: For COC(=O)C1NN=C(C(=O)c2ccc(Br)cc2)C1c1cccc(Br)c1 (centres undefined), which inhibition is on record?
A: 24.8%

Q: With Cc1cccc(C(=O)NNC(=O)c2cccc([N+](=O)[O-])c2)c1 as the compound, how does the inhibition read?
A: 4.56%

Q: Which inhibition does the source give for COc1ccc(S(=O)(=O)N2CCOCC2)cc1NC(=O)CSc1ncnc2ccccc12 here?
A: 23%

Q: Which inhibition does the source give for CCc1cc(CNC(=O)CC2C(=O)NCCN2CC2CCCCC2)on1 (centres undefined) here?
A: -6.55%

Q: With CN(CC(=O)N1CCN(c2ccccc2)CC1)S(=O)(=O)c1cccs1 as the compound, how does the inhibition read?
A: -7.19%

Q: With COc1ccc(C(=O)ON=C2c3ccccc3-c3ccccc32)cc1OC as the compound, how does the inhibition read?
A: -6.29%

Q: For CCCCCC(=O)Nc1ccc(-c2cn3cccnc3n2)cc1, which inhibition is on record?
A: -7.19%

Q: With CCN1/C(=C/c2ccc3ccc(C)cc3[n+]2CC)Sc2ccccc21 as the compound, how does the inhibition read?
A: 100% (active)

Q: Which inhibition does the source give for O=C1CC(c2c(F)cccc2Cl)C(n2cncn2)C(O)=C1C1NCCc2ccccc21 (centres undefined) here?
A: -6.44%
